According to PubChem BioAssay AID1159580 (chemical genetic matrix, 2015):
“And” between values parts separate entries of the source, which are not always exact repeats. Equal entries are not always repeated. Hit rate of the full screen: of about 5,500 compounds, about 2,000 (36%) were called active. About 18% were inconclusive and are not listed. Rule as the data show it: active = normalized growth mostly below about 0.91 (no sharp cut-off); inconclusive = no clear call, values can overlap the other calls; inactive = mostly above about 0.92. Some of the results follow.

Experiment: chemical genetic growth profiling, strain panel (AID 1159580);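 also: tested at 20 µM; growth read once vehicle control cultures reached saturation at 30 °C; 1 = growth at the plate median or of vehicle wells; lower values mean less growth of the strain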
Settings: S. cerevisiae deletion strains, growth OD

Measured: normalized growth

CCC(C)C(NC)C(=O)O (centres undefined)
inactive: locus YAL013W, strain DEP1, active compounds read low 1.02 | locus YAL021C, strain ccr4, active compounds read low 1.03 | locus YAL026C, strain drs2, active compounds read low 1.02 | locus YAL030W, strain snc1, active compounds read low 1.01 | locus YBL061C, strain skt5, active compounds read low 1.03 | locus YBR009C, strain hhf1, active compounds read low 1.02 | locus YBR021W, strain FUR4, active compounds read low 1.01 | locus YBR023C, strain chs3, active compounds read low 1.02 | locus YBR171W, strain sec66, active compounds read low 1.05 | locus YBR229C, strain ROT2, active compounds read low 0.947 | locus YBR231C, strain swc5, active compounds read low 1.01 | locus YBR279W, strain paf1, active compounds read low 1.01 | locus YCL011C, strain gbp2, active compounds read low 1.02 | locus YCL016C, strain dcc1, active compounds read low 1.03 | locus YCL029C, strain bik1, active compounds read low 0.982 | locus YCL061C, strain MRC1, active compounds read low 1.03 | locus YCL069W, strain vba3, active compounds read low 1.02 | locus YCR088W, strain abp1, active compounds read low 1 | locus YDL005C, strain med2, active compounds read low 1.02 | locus YDL035C, strain GPR1, active compounds read low 0.981 | locus YDL040C, strain nat1, active compounds read low 1.01 | locus YDL074C, strain BRE1, active compounds read low 1.01 | locus YDL101C, strain DUN1, active compounds read low 0.983 | locus YDL134C, strain PPH21, active compounds read low 0.984 | locus YDL185W, strain tfp1, active compounds read low 0.986 | locus YDL192W, strain arf1, active compounds read low 1 | locus YDR001C, strain nth1, active compounds read low 1.02 | locus YDR069C, strain doa4, active compounds read low 1.02 | locus YDR101C, strain arx1, active compounds read low 1 | locus YDR137W, strain rgp1, active compounds read low 1.06 | locus YDR159W, strain sac3, active compounds read low 1.02 | locus YDR162C, strain NBP2, active compounds read low 0.966 | locus YDR195W, strain ref2 0.985 | locus YDR297W, strain sur2, active compounds read low 1.01 | locus YDR318W, strain mcm21, active compounds read low 0.985 | locus YDR334W, strain swr1, active compounds read low 1.02 | locus YDR335W, strain msn5, active compounds read low 1.01 | locus YDR388W, active compounds read low 0.994 | locus YDR392W, strain spt3, active compounds read low 0.986 | locus YDR502C, strain sam2, active compounds read low 0.997 | locus YEL003W, strain gim4, active compounds read low 1.01 | locus YEL037C, strain rad23, active compounds read low 1.02 | locus YEL061C, strain CIN8 (second series), active compounds read low 1.02 | locus YEL061C, strain CIN8, active compounds read low 0.983 | locus YER015W, strain faa2, active compounds read low 1.02 | locus YER016W, strain bim1, active compounds read low 1.01 | locus YER110C, active compounds read low 0.979 | locus YER111C, strain swi4, active compounds read low 1.03 | locus YER155C, strain BEM2 (second series), active compounds read low 1.01 | locus YER155C, strain BEM2, active compounds read low 1 | locus YER167W, strain BCK2, active compounds read low 0.975 | locus YFR010W, strain ubp6, active compounds read low 1.03 | locus YGL078C, strain dbp3, active compounds read low 0.999 | locus YGL086W, strain mad1, active compounds read low 1.01 | locus YGL167C, strain pmr1, active compounds read low 1.02 | locus YGL173C, strain kem1, active compounds read low 1.03 | locus YGL227W, strain vid30, active compounds read low 1.02 | locus YGL240W, strain doc1, active compounds read low 1.01 | locus YGL248W, strain PDE1, active compounds read low 0.982 | locus YGL253W, strain hxk2, active compounds read low 1.02 | locus YGR135W, strain pre9, active compounds read low 0.99 | locus YGR252W, strain gcn5, active compounds read low 0.986 | locus YHR013C, strain ard1, active compounds read low 1.03 | locus YHR027C, strain rpn1, active compounds read low 1.03 | locus YHR030C, strain SLT2, active compounds read low 0.985 and 1.06 | locus YHR079C, strain IRE1 (second series), active compounds read low 0.991 | locus YHR079C, strain IRE1, active compounds read low 1.09 | locus YHR094C, strain hxt1, active compounds read low 0.977 | locus YHR129C, strain ARP1, active compounds read low 0.99 | locus YHR142W, strain chs7, active compounds read low 1.02 | locus YHR200W, strain rpn10, active compounds read low 0.986 | locus YIL066C, strain RNR3, active compounds read low 0.944 | locus YIL073C, strain SPO22, active compounds read low 0.972 | locus YIL125W, strain kgd1, active compounds read low 0.982 | locus YIR030C, strain dcg1, active compounds read low 0.99 | locus YJL092W, strain hpr5, active compounds read low 1.03 | locus YJL095W, strain BCK1 (second series), active compounds read low 1.01 | locus YJL095W, strain BCK1, active compounds read low 1.05 | locus YJL115W, strain asf1, active compounds read low 1.03 | locus YJL129C, strain trk1, active compounds read low 1.05 | locus YJL134W, strain LCB3, active compounds read low 0.967 | locus YJL154C, strain vps35, active compounds read low 1.01 | locus YJL164C, strain tpk1, active compounds read low 1.03 | locus YJL166W, strain qcr8, active compounds read low 1.02 | locus YJL168C, strain set2, active compounds read low 0.993 | locus YJL187C, strain SWE1 (second series), active compounds read low 1 | locus YJL187C, strain SWE1, active compounds read low 1.01 | locus YJR043C, strain POL32, active compounds read low 0.969 | locus YJR066W, strain TOR1, active compounds read low 1 | locus YKL009W, strain mrt4, active compounds read low 1.01 | locus YKL068W, active compounds read low 0.973 | locus YKL085W, strain MDH1 (second series), active compounds read low 0.979 | locus YKL085W, strain MDH1, active compounds read low 0.979 | locus YKL160W, strain elf1, active compounds read low 1.02 | locus YKL190W, strain CNB1, active compounds read low 1 | locus YKR001C, strain vps1, active compounds read low 1 | locus YKR026C, strain gcn3, active compounds read low 1.02 | locus YKR091W, strain srl3, active compounds read low 1 | locus YLL001W, strain dnm1, active compounds read low 1.03 | locus YLL026W, active compounds read low 1.01 | locus YLL041C, strain sdh2, active compounds read low 1.02 | locus YLR027C, strain aat2, active compounds read low 1.02 | locus YLR039C, strain RIC1, active compounds read low 0.995 | locus YLR058C, strain SHM2, active compounds read low 0.935 | locus YLR102C, strain apc9, active compounds read low 0.985 | locus YLR113W, strain HOG1, active compounds read low 1.09 | locus YLR221C, strain rsa3, active compounds read low 1.03 | locus YLR258W, strain gsy2, active compounds read low 1.01 | locus YLR262C, strain YPT6 (second series), active compounds read low 1.05 | locus YLR262C, strain YPT6, active compounds read low 0.989 | locus YLR268W, strain sec22, active compounds read low 1.03 | locus YLR320W, strain mms22, active compounds read low 1.03 | locus YLR330W, strain CHS5, active compounds read low 0.987 | locus YLR342W, strain FKS1 (second series), active compounds read low 0.977 | locus YLR342W, strain FKS1, active compounds read low 1.01 | locus YLR357W, strain rsc2, active compounds read low 1.02 | locus YLR370C, strain arc18, active compounds read low 1.03 | locus YLR371W, strain rom2, active compounds read low 0.982 | locus YLR384C, strain iki3, active compounds read low 1.01 | locus YLR418C, strain cdc73, active compounds read low 0.971 | locus YML016C, strain PPZ1, active compounds read low 0.992 | locus YML032C, strain rad52, active compounds read low 0.963 | locus YML120C, strain ndi1, active compounds read low 1.01 | locus YML124C, strain tub3, active compounds read low 0.997 | locus YMR058W, strain fet3, active compounds read low 1.03 | locus YMR078C, strain ctf18, active compounds read low 0.985 | locus YMR125W, strain sto1, active compounds read low 1.01 | locus YMR129W, active compounds read low 1.02 | locus YMR205C, strain PFK2, active compounds read low 1.03 | locus YMR223W, strain ubp8, active compounds read low 0.991 | locus YMR231W, strain pep5, active compounds read low 1.01 | locus YMR307W, strain GAS1, active compounds read low 1.02 | locus YNL067W, strain RPL9B, active compounds read low 1.03 | locus YNL071W, strain lat1, active compounds read low 1.02 | locus YNL128W, strain TEP1, active compounds read low 0.986 | locus YNL183C, strain NPR1, active compounds read low 0.998 | locus YNL209W, strain ssb2, active compounds read low 1.01 | locus YNL233W, strain BNI4, active compounds read low 1.04 | locus YNL248C, strain rpa49, active compounds read low 1.02 | locus YNL250W, strain rad50, active compounds read low 0.962 | locus YNL271C, strain bni1, active compounds read low 0.992 | locus YNL298W, strain CLA4, active compounds read low 0.988 | locus YNL307C, strain MCK1, active compounds read low 0.988 | locus YNL322C, strain KRE1 (second series), active compounds read low 1.02 | locus YNR049C, strain mso1, active compounds read low 1.02 | locus YNR052C, strain pop2, active compounds read low 1.01 | locus YOL012C, strain htz1 0.872 | locus YOL147C, strain pex11, active compounds read low 0.976 | locus YOR001W, strain rrp6, active compounds read low 1.02 | locus YOR061W, strain CKA2, active compounds read low 0.961 | locus YOR069W, strain VPS5, active compounds read low 0.984 | locus YOR070C, strain gyp1, active compounds read low 1.03 | locus YOR080W, strain dia2, active compounds read low 1.02 | locus YOR083W, strain WHI5, active compounds read low 1.02 | locus YOR106W, strain vam3, active compounds read low 1.02 | locus YOR136W, strain idh2, active compounds read low 0.994 | locus YOR144C, strain elg1, active compounds read low 0.993 | locus YOR184W, strain ser1, active compounds read low 0.989 | locus YOR231W, strain MKK1, active compounds read low 1.08 | locus YOR265W, strain rbl2, active compounds read low 1.01 | locus YOR270C, strain vph1, active compounds read low 1.05 | locus YOR290C, strain snf2, active compounds read low 1.02 | locus YOR316C, strain cot1, active compounds read low 0.993 | locus YPL051W, strain arl3, active compounds read low 1.04 | locus YPL078C, strain atp4, active compounds read low 1.02 | locus YPL106C, strain sse1, active compounds read low 1.01 | locus YPL240C, strain hsp82, active compounds read low 1 | locus YPL241C, strain CIN2, active compounds read low 0.98 | locus YPL256C, strain CLN2, active compounds read low 1.09 | locus YPR119W, strain clb2, active compounds read low 0.991 | locus YPR141C, strain kar3, active compounds read low 0.978 | locus YPR163C, strain tif3, active compounds read low 0.985 | locus YPR167C, strain met16, active compounds read low 0.989 | strain wtn01, active compounds read low 1.01
